A selection: hits, their analogues and other compounds. The true share with any hit is near 5.7%.
KB-V1 MDR tox = qHTS assay for MDR1-selective chemotherapeutics: Primary screen using the drug-selected MDR subline cells KB-V1. KB-V1 MDR cells viability, CellTiter-Glo, 72 h. Potency, µM (series often up to 46.1 µM), most hits filed as cytotoxic. 3.4% of 400,000 active. AID 1347076, 2019; note: potency is the fitted concentration of half-maximal effect; nearly all actives have a fitted effect of over 60% in size
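Cytotoxicity via CellTiter-Glo luminescence after 72 h compound exposure at 37 degrees C. Cells: drug-selected KB-V1 line, DMEM phenol-red free plus 10% FBS. Compounds tested at multiple concentrations; normalized data fitted to concentration-effect curves.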
PI4K2A inh = qHTS for small molecular inhibitors of PI4K2A | Phosphatidylinositol 4-kinase type 2-alpha (Homo sapiens), Q9BTU6 | purified PI4K2A, ADP-Glo luminescence, 1 h; hits give low values | activity change, negative = inhibition, % at 76.9 µM | 0.13% of 420,000 active | AID 1346378, 2018; in the data active = activity change below about -50%; inconclusive = mostly about -30% to -49%;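 note: -100% = wells without enzyme as full effect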
Target sequence (Q9BTU6 whole entry, looked up): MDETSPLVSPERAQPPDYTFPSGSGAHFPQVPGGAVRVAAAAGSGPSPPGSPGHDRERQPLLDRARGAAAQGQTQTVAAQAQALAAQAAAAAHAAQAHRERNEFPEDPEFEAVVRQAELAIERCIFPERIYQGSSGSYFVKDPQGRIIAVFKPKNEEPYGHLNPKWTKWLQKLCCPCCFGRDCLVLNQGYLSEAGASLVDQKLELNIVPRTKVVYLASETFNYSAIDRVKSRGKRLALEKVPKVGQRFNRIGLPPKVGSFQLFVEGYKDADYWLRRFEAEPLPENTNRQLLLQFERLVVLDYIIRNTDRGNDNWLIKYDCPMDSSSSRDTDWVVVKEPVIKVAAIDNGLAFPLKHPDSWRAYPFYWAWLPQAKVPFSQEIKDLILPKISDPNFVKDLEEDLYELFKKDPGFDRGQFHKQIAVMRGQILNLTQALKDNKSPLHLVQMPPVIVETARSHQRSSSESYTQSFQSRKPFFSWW
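In this quantitative HTS, ADP production by PI4K2A was quantified luminescently after 1 h at ambient temperature; 100 microM adenosine served as plate-quality control.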
Nrf2 inh = Nrf2 qHTS screen for inhibitors | A549 ARE-Fluc reporter, luciferase luminescence, 18-24 h | Potency, µM (top dose mostly 46 µM), inactives show at the top dose activity change, negative = inhibition, hits mostly inhibitors | 2.1% of 360,000 active | AID 504444, 2011; note: potency is the fitted concentration of half-maximal effect; nearly all actives have a fitted effect of over 60% in size
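Quantitative HTS in A549 cells stably bearing an antioxidant response element-firefly luciferase construct. Inhibition of Nrf2-driven transcription was scored by luminescence after 18-24 h of compound exposure at 37 °C.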
Giardia killer = Small Molecules that selectively kill Giardia lamblia: qHTS; 0.15% of 340,000 active; Giardia lamblia trophozoite viability; AID 540267, 2011; activity change, % at 7.66 µM, hits read low; in the data active = activity change below about -80%; inconclusive = between about -30% and that limit;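 note: parasites exposed to compound for two days anaerobically before the ATP read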
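ATP-content bioluminescence gauges trophozoite survival. Cells (100/well) receive compound and incubate anaerobically for 48 hrs at 37 deg C; detection reagent follows for 15-30 min at room temperature.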
A549 tox = Nrf2 qHTS screen for inhibitors: counterscreen for cytotoxicity | A549 ARE-Fluc cells, CellTiter-Fluor viability, 18-24 h | 0.16% of 390,000 active | Potency, µM (series often up to 46 µM), for the others: top-dose activity change, negative = cytotoxicity, actives largely listed as inhibitors; note: potency is the fitted concentration of half-maximal effect
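A549 ARE_Fluc cells in 5% FBS OPTI-MEM were exposed to compounds in concentration-response for 18-24 h at 37 deg C. Viability was read by CellTiter-Fluor fluorescence (Ex 405/Em 525) after 30 min, before the luciferase read.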
KB-3-1 tox = qHTS assay for MDR1-selective chemotherapeutics: Primary screen using the parental adenocarcinoma cell KB-3-1; AID 1347075, 2019; KB-3-1 viability, CellTiter-Glo ATP luminescence, 72 h; 1.4% of 400,000 active; Potency, µM (highest dose often 46.1 µM), actives largely listed as cytotoxic; note: potency is the fitted concentration of half-maximal effect; nearly all actives have a fitted effect of over 60% in size
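72 h, 37 °C compound treatment of KB-3-1 parental cells; CellTiter-Glo added, 10 min, luminescence read. Data corrected against DMSO-only plates and normalized before curve fitting.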
* marks the source's active call; other numbers are inactive results; i = inactive; ? = inconclusive; . = no result given; [ ] = another dose, or the depositor's remark. Unless noted, calls come from the whole dose curve; as a rule, active = well fitted curve in the direction sought with a large enough effect; inconclusive = small, poorly fitted or top-dose-only effect, or another doubt; inactive = no such curve, though single readings can be large; an effect the other way counts as inactive or inconclusive. Unless noted, % is set by controls: 0 for no effect and ±100 for the full control effect.

SMILES	KB-V1 MDR tox	PI4K2A inh	Nrf2 inh	Giardia killer	A549 tox	KB-3-1 tox
CCCCC(=O)N1C/C=C\C(c2ccc(OC)cc2)N(Cc2ccc(F)cc2)C(=O)C1C (stereo not given)	.	.	-1%	38	-14%	.
CCOC(=O)[C@]12CCCC=C1N(Cc1ccc(OC)cc1)C(=O)[C@@H]2CC(=O)NCCCN1CCCC1=O	.	3	.	.	.	.
COC(=O)[C@]12C[C@H](CC(=O)NCC3CCCCC3)C(=O)N(CCc3ccc(OC)c(OC)c3)C1=C[C@H](C(C)C)O[C@@H]2C1CC1	.	-1	.	.	.	.
O=C(OCc1ccccc1)c1ccc(NCc2cc(O)ccc2O)cc1	2.6µM*	-2	16%	-5	-22%	3.7µM*
CN(C)CCCN(C(=O)CCc1ccccc1)c1nc2ccc(Br)cc2s1	23µM*	1	-26%	-5	2%	?
Cc1ccc(S(=O)(=O)N2CCN(C(C)C(=O)Nc3ccccc3-c3ccccc3)CC2)cc1 (stereo not given)	3.7µM*	2	-12%	-28	7%	i
CCc1ccc(Nc2n[n+](-c3ccccc3)c(-c3c(Cl)cccc3Cl)s2)cc1	?	-3	?	19	?	23µM*
C=C1C(=O)[C@]23C[C@H]1CC[C@H]2[C@]1(C)[C@@H](OC(C)=O)CC[C@@](C)(C(=O)OC)[C@H]1C[C@@H]3OC(C)=O	i	-1	.	.	.	?
O=C(CNC(=O)c1cccc(Cl)c1)OC(C(=O)Nc1cc(C(F)(F)F)ccc1Cl)c1ccccc1 (stereo not given)	.	.	23µM*	.	-25%	.
COc1ccc(C(=O)NCC(c2ccco2)N2CCc3ccccc32)cc1 (stereo not given)	7.3µM*	1	?	6	-14%	5.8µM*
COC(=O)C1=C(C)NC(=S)N(C(C)=O)C1c1ccc(OC)c(OC)c1 (stereo not given)	?	-1	15µM*	2	-13%	i
C/C(=N\NC(=O)C(c1ccccc1)c1ccccc1)c1ccccn1	i	-4	12µM*	-24	?	13µM*
CC(=O)N1CCc2cc(S(=O)(=O)NCCC(=O)NCc3ccc(Cl)cc3)ccc21	.	-3	.	.	.	.
CC(C)(C)c1ccc(C(=O)C[n+]2ccccc2Cl)cc1	i	.	.	.	.	i
C#CCOc1ccc(/C=C2\SC(=S)N(Cc3cccnc3)C2=O)cc1	?	1	8%	-15	-4%	21µM*
CCOc1ccc(N(CC(=O)Nc2c(C)n(C)n(-c3ccccc3)c2=O)S(=O)(=O)c2ccc3c(c2)N(C(=O)C2CCC2)CC3)cc1	.	1	.	.	.	.
O=C(NCCSSCCNC(=O)c1ccccc1)c1ccccc1	?	-17	13%	-11	0%	?
O=C(COC(=O)c1ccccc1OCCOc1ccccc1)Nc1ccc(Br)cc1	i	.	.	.	.	?
Cc1ccc(Cc2nc3ccccc3nc2SCC(=O)N2CCCCC2)cc1	.	-2	.	.	-14%	.
C1CCCCCC(NCCN2CCNCC2)CCCCC1	?	1	4%	-10	-14%	16µM*
O=C(Nc1ccc(F)c(Cl)c1)N1CCC(CN2CCc3ccccc3C2)CC1	.	6	-10%	.	0%	.
O=C1c2[nH]nc(-c3ccccc3O)c2C(c2cccc(Br)c2)N1Cc1ccncc1 (stereo not given)	?	0	-8%	.	-11%	2.6µM*
O=C(Nc1nc(-c2ccccc2)cs1)c1ccc2c(=O)n3c(nc2c1)CCCCC3	?	-1	5.8µM*	7	?	?
COc1cccc(CC(=O)Nc2c(C(=O)N3CCN(c4ccccc4F)CC3)oc3ccccc23)c1	?	-18	-7%	.	3%	16µM*
COc1cc(C(=O)Nc2ccc(C(=O)c3cccs3)cc2)cc(OC)c1OC	i	-1	21µM*	-30	-21%	i
SMILES	KB-V1 MDR tox	PI4K2A inh	Nrf2 inh	Giardia killer	A549 tox	KB-3-1 tox
COc1ccc(CCNc2ccc(N3C(=O)CC(C)C3=O)cc2[N+](=O)[O-])cc1 (stereo not given)	i	0	0%	17	-15%	i
CCOC(=O)C1=C(O)C(=O)NC(c2ccccc2)=C(OCC)C1	i	-3	18%	-5	-3%	?
CCn1c(SCC(=O)N2CCCC2)nc2ccccc2c1=O	6.5µM*	-4	-21%	15	-1%	i
CC(C)Oc1ccc(C(CCNCc2ccc(O)cc2)c2ccccc2)cc1 (stereo not given)	18µM*	-4	-29%	10	-29%	?
Cc1ncc([N+](=O)[O-])n1CCOC(=O)NC(NCc1ccccc1Cl)C(Cl)(Cl)Cl (stereo not given)	7.3µM*	-3	4%	-119*	13%	?
CC[C@@H](C)[C@@H](C(=O)N1CCN(C(=O)OC(C)(C)C)CC1)n1cc(CCCCNC(=O)OC(C)(C)C)nn1	21µM*	-1	?	-15	-4%	?
CCCCC(=O)NC(c1ccc(N(CC)CC)cc1)c1ccc2cccnc2c1O (stereo not given)	?	0	?	-29	0%	4.6µM*
COc1cc(OC)c(/C=C/c2ccncn2)c(OC)c1	i	.	.	.	.	?
O=C(Nc1ccc2oc(-c3ccccc3F)nc2c1)c1ccccc1Cl	i	1	7%	.	1%	?
CSc1ccccc1NS(=O)(=O)c1ccc2c(c1)OCCO2	21µM*	1	?	2	-1%	i
CCc1nc(N2CCN(C(=O)c3ccco3)CC2)c2oc3ccccc3c2n1	21µM*	-10	?	-5	-1%[1.84 µM]	i
CC1=C(C(=O)NCc2cccc(Cl)c2)C2(CCCCCC2)OC1=O	i	-9	?	.	15%	i
Cc1sc2ncnc(NCC3COc4ccccc4O3)c2c1C (stereo not given)	i	2	?	3	-5%	i
CCCCCCN1Cc2ccccc2C1	i	-7	.	-10	-6%	i
CCOC(=O)N1CCC(NS(=O)(=O)c2ccc(C)cc2)CC1	i	-8	-20%	-4	5%	i

Bioassay records as filed in PubChem BioAssay.
